About 79,000 compounds went through this panel and 15% of them were active in at least one assay; those are over-represented in the sample as a whole. Calls of active or inactive are those of the source. No stated cut-off is given here; in the data, active means growth inhibition above about 70%; inactive means the rest.
Columns and labels:
[1] = NCI Yeast Anticancer Drug Screen. Data for the rad52 strain (AID 147);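 further: 0% = growth of vehicle-treated control cultures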; conditions: S. cerevisiae rad52 mutant growth inhibition, stronger effect = higher value
Summary of the method: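 Inhibition of yeast growth, referenced to vehicle controls, was the measured output for a strain with defective DNA damage repair.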

[2] = NCI Yeast Anticancer Drug Screen. Data for the rad50EPP+ strain (AID 151);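 further: 0% = growth of vehicle-treated control cultures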; conditions: S. cerevisiae rad50 mutant strain, stronger effect = higher value
Summary of the method: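 Genetically defined yeast (rad50EPP+, DNA damage repair alteration) is grown with compound, and inhibition of growth is expressed relative to vehicle-treated controls.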

[3] = NCI Yeast Anticancer Drug Screen. Data for the mgt1 strain (AID 153); conditions: S. cerevisiae mgt1 mutant growth inhibition, stronger effect = higher value
Summary of the method: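 In the mgt1 strain, test compounds were added and growth inhibition was determined relative to vehicle-treated controls.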

[4] = NCI Yeast Anticancer Drug Screen. Data for the rad50 strain (AID 155);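 further: 0% = growth of vehicle-only cultures of the same strain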; conditions: S. cerevisiae rad50 strain growth inhibition, stronger effect = higher value
Summary of the method: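 Compounds were tested on a yeast strain with an engineered DNA damage repair alteration; the reported value is growth inhibition normalised to vehicle treatment.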

[5] = NCI Yeast Anticancer Drug Screen. Data for the mec2-1 strain (AID 157); conditions: S. cerevisiae mec2-1 strain, stronger effect = higher value
Summary of the method: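 Each compound was tested on mec2-1 yeast, a strain altered in DNA damage repair or cell cycle control. Growth inhibition is reported relative to vehicle.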

[6] = NCI Yeast Anticancer Drug Screen. Data for the rad14 strain (AID 159);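 further: 0% = growth of vehicle-treated control cultures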; conditions: S. cerevisiae rad14 strain growth inhibition, stronger effect = higher value
Summary of the method: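 Compound-treated yeast with a defined DNA-repair lesion; growth inhibition normalised to vehicle-treated cultures.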

[7] = NCI Yeast Anticancer Drug Screen. Data for the sgs1 mgt1 strain (AID 161);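 further: 0% = growth of cultures given vehicle only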; conditions: S. cerevisiae sgs1 mgt1 strain, stronger effect = higher value
Summary of the method: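 Genetically altered yeast, compound exposure, growth inhibition relative to vehicle.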

[8] = NCI Yeast Anticancer Drug Screen. Data for the CLN2oe strain (AID 163);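 further: 0% = growth of vehicle-only control cultures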; conditions: S. cerevisiae CLN2oe strain, stronger effect = higher value
Summary of the method: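 First, the altered yeast strain was treated with each compound; second, its growth was measured; finally, inhibition was derived by comparison with vehicle controls.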

[9] = NCI Yeast Anticancer Drug Screen. Data for the cln2 rad14 strain (AID 165);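 further: 0% = growth equal to vehicle treated cultures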; conditions: S. cerevisiae cln2 rad14 strain, stronger effect = higher value
Summary of the method: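 Test compounds were added to cln2 rad14 yeast cultures; inhibition of growth was then determined by comparison with vehicle treatment.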

[10] = NCI Yeast Anticancer Drug Screen. Data for the bub3 strain (AID 167); conditions: S. cerevisiae bub3 mutant strain, stronger effect = higher value
Summary of the method: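 Growth of a checkpoint-deficient yeast mutant is measured after compound exposure. Values represent inhibition relative to vehicle.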

[11] = NCI Yeast Anticancer Drug Screen. Data for the wt2 strain (AID 169);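 further: 0% = growth of vehicle-treated yeast cultures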; conditions: S. cerevisiae wt2 strain growth inhibition, stronger effect = higher value
Summary of the method: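 The panel's yeast strains carry defined changes in DNA repair or cell cycle genes. Each strain is grown with compound, and growth loss is scored relative to vehicle.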

[12] = NCI Yeast Anticancer Drug Screen. Data for the mlh1 strain (AID 171);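 further: 0% = growth of vehicle-treated control cultures of the same strain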; conditions: S. cerevisiae mlh1 strain growth inhibition, stronger effect = higher value
Summary of the method: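 Inhibition values reflect reduced yeast growth in the presence of compound, referenced to vehicle controls, using a strain chosen for its alteration in DNA repair or cell cycle control.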

[13] = NCI Yeast Anticancer Drug Screen. Data for the sgs1 strain (AID 173);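 further: 0% = growth of vehicle-only control cultures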; conditions: S. cerevisiae sgs1 mutant, stronger effect = higher value
Summary of the method: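 Vehicle-treated cultures served as reference for growth inhibition of a yeast strain altered in DNA damage repair or cell cycle control after compound exposure.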

[14] = NCI Yeast Anticancer Drug Screen. Data for the mlh1 rad18 strain (AID 175); conditions: S. cerevisiae mlh1 rad18 strain growth inhibition, stronger effect = higher value
Summary of the method: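 Inhibition values reflect reduced growth of mutant yeast versus vehicle-treated controls following compound exposure; the mutations affect DNA damage repair.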

[15] = NCI Yeast Anticancer Drug Screen. Data for the rad18 strain (AID 177); conditions: S. cerevisiae rad18 mutant growth inhibition, stronger effect = higher value
Summary of the method: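 Steps: expose repair-mutant yeast to compound; measure growth; express as inhibition relative to vehicle control.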

[16] = at 5.0 µM (retest, dose inferred, filed as 0.5)
[17] = at 50.0 µM (retest, dose inferred, filed as 5.0)

Measured: growth inhibition

Cc1cc(O)c2c(c1O)C(=O)C13C(=C2O)C(=O)C2C(O)C1C1C(O)C3C(=O)C3=C(O)c4c(O)cc(C)c(O)c4C(=O)C321 (stereo not drawn)
active: [1]; at 33.0 µM 89% | [1]; at 100.0 µM 90% | [3]; at 33.0 µM 86% | [3]; at 100.0 µM 82% | [4]; at 33.0 µM 79% | [4]; [17] 84% | [4]; at 50.0 µM 77.3% | [4]; at 100.0 µM 80% | [5]; [16] 75% | [5]; at 11.0 µM 76% | [5]; at 33.0 µM 86% | [5]; [17] 93% | [5]; at 50.0 µM 85.3% | [5]; at 100.0 µM 83% | [6]; at 33.0 µM 77% | [6]; at 100.0 µM 80% | [7]; [17] 86% | [7]; at 50.0 µM 79.2% | [8]; at 11.0 µM 84% | [8]; at 33.0 µM 91% | [8]; at 100.0 µM 83% | [9]; [17] 91% | [10]; at 33.0 µM 82% | [10]; [17] 87% | [10]; at 50.0 µM 77% | [10]; at 100.0 µM 84% | [11]; at 33.0 µM 87% | [11]; at 100.0 µM 85% | [12]; at 33.0 µM 79% | [12]; at 100.0 µM 83% | [13]; at 33.0 µM 80% | [13]; at 100.0 µM 80% | [14]; [17] 86% | [15]; at 33.0 µM 73% | [15]; at 100.0 µM 84%
inactive: [1]; at 1.2 µM 28% | [1]; at 3.7 µM 39% | [1]; at 11.0 µM 58% | [2]; at 1.2 µM 4% | [2]; at 3.7 µM 3% | [2]; at 11.0 µM -4% | [2]; at 33.0 µM 1% | [2]; at 100.0 µM -38% | [3]; at 1.2 µM 5% | [3]; at 3.7 µM 26% | [3]; at 11.0 µM 61% | [4]; at 1.2 µM 29% | [4]; at 3.7 µM 37% | [4]; [16] 12% | [4]; at 11.0 µM 51% | [5]; at 1.2 µM 19% | [5]; at 3.7 µM 34% | [6]; at 1.2 µM -6% | [6]; at 3.7 µM 9% | [6]; at 11.0 µM 52% | [7]; [16] 37% | [8]; at 1.2 µM 18% | [8]; at 3.7 µM 17% | [9]; [16] 28% | [9]; at 50.0 µM 29.8% | [10]; at 1.2 µM -5% | [10]; at 3.7 µM 4% | [10]; [16] 59% | [10]; at 11.0 µM 27% | [11]; at 1.2 µM 12% | [11]; at 3.7 µM 26% | [11]; at 11.0 µM 52% | [12]; at 1.2 µM 18% | [12]; at 3.7 µM 15% | [12]; at 11.0 µM 43% | [13]; at 1.2 µM 29% | [13]; at 3.7 µM 31% | [13]; at 11.0 µM 54% | [14]; [16] 58% | [14]; at 50.0 µM 63.4% | [15]; at 1.2 µM -3% | [15]; at 3.7 µM -4% | [15]; at 11.0 µM 15%

Cc1ccc(CNc2ccc(Br)cc2)cc1
active: [1]; at 100.0 µM 88% | [3]; at 100.0 µM 92% | [4]; [17] 89% | [4]; at 100.0 µM 82% | [5]; [17] 90% | [5]; at 50.0 µM 76.7% | [5]; at 100.0 µM 93% | [7]; [17] 94% | [8]; at 100.0 µM 81% | [9]; [17] 97% | [10]; [17] 94% | [10]; at 100.0 µM 91% | [11]; at 100.0 µM 87% | [12]; at 100.0 µM 85% | [13]; at 100.0 µM 72% | [14]; [17] 77% | [15]; at 100.0 µM 77%
inactive: [1]; at 1.2 µM 5% | [1]; at 3.7 µM 7% | [1]; at 11.0 µM 18% | [1]; at 33.0 µM 66% | [2]; at 1.2 µM -10% | [2]; at 3.7 µM -11% | [2]; at 11.0 µM -4% | [2]; at 33.0 µM 14% | [2]; at 100.0 µM 64% | [3]; at 1.2 µM 16% | [3]; at 3.7 µM 12% | [3]; at 11.0 µM 27% | [3]; at 33.0 µM 69% | [4]; at 1.2 µM 17% | [4]; at 3.7 µM 6% | [4]; [16] 61% | [4]; at 11.0 µM 16% | [4]; at 33.0 µM 67% | [4]; at 50.0 µM 62.8% | [5]; at 1.2 µM 1% | [5]; at 3.7 µM 2% | [5]; [16] 63% | [5]; at 11.0 µM 17% | [5]; at 33.0 µM 66% | [7]; [16] -19% | [8]; at 1.2 µM -9% | [8]; at 3.7 µM 11% | [8]; at 11.0 µM 6% | [8]; at 33.0 µM 34% | [9]; [16] 61% | [10]; at 1.2 µM -7% | [10]; at 3.7 µM 11% | [10]; [16] 32% | [10]; at 11.0 µM 26% | [10]; at 33.0 µM 63% | [11]; at 1.2 µM -31% | [11]; at 3.7 µM -30% | [11]; at 11.0 µM -13% | [11]; at 33.0 µM 35% | [12]; at 1.2 µM -32% | [12]; at 3.7 µM -31% | [12]; at 11.0 µM -21% | [12]; at 33.0 µM 40% | [13]; at 1.2 µM -17% | [13]; at 3.7 µM -17% | [13]; at 11.0 µM -15% | [13]; at 33.0 µM 34% | [14]; [16] 28% | [14]; at 50.0 µM 60.2% | [15]; at 1.2 µM -6% | [15]; at 3.7 µM -15% | [15]; at 11.0 µM -7% | [15]; at 33.0 µM 49%

From PubChem BioAssay (NCI)
